Screens (PubChem)
CYP2C9 inh – blockers of cytochrome P450 2C9 activity – biochemical, luminescence, ADME assay, primary screen. P11712. CYP2C9 Supersomes, luciferin-H conversion. inhibition, % at 5 µM. 96,000 tested, 20% active;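 active means blocking of liver enzyme CYP2C9 beyond about 50% at 5 µM, limit read from the data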
CYP2C19 activ – human CYP2C19 activators, primary screen, biochemical, luminescence; activation factor at 5 µM; recombinant CYP2C19, luciferin-H EGE luminescence; active compounds read high; 0 = fully inhibited enzyme, 1 = untreated enzyme; Cytochrome P450 2C19 (Homo sapiens), P33261; 96,000 tested, under 10 active;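 active means activation factor of at least 2 at 5 µM in the primary screen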
Target sequence (P33261 whole entry, looked up): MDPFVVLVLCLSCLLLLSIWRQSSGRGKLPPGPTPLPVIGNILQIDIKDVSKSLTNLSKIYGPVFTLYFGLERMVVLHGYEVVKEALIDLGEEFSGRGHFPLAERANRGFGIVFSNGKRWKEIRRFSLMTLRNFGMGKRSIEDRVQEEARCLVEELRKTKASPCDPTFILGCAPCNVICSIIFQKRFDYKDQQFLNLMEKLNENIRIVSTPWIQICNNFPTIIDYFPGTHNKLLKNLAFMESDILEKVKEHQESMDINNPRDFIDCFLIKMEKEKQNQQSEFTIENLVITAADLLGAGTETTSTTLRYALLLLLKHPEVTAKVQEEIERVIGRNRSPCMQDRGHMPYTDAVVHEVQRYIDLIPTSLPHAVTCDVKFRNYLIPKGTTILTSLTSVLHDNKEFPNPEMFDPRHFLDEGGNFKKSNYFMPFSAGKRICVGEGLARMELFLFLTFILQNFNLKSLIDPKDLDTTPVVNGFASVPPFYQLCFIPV
PostGolgi ctrl – growth inhibition of yeast control strain, primary screen, counter-screen for post-Golgi transport modulator project; efflux-deficient yeast background strain, growth absorbance A615, 16 h; inhibition, % at 10 µM; 98,000 tested, 5% active; AID 738, 2007
PostGolgi yeast – phenotypic screen on post-Golgi transport, primary screen; post-Golgi transport phenotypic cell assay; inhibition, % at 10 µM; 98,000 tested, 0.9% active; AID 739, 2007;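 further: yeast cells grown in 1536-well plates; yeast grown about 18 h at 30C before absorbance read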
CYP2C9 act – human CYP2C9 activators, primary screen, biochemical, luminescence. activation factor at 5 µM. recombinant CYP2C9, luciferin-H conversion; active compounds read high; factor 1 = untreated enzyme, 0 = blocked. AID 1024, 2008. Cytochrome P450 2C9 (Homo sapiens), P11712. 96,000 tested, 1.4% active;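 active means activation factor of 2 or more for CYP2C9 at a 5 µM dose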
CYP2C19 inhib – blockers of cytochrome P450 2C19 activity – biochemical, luminescence, ADME assay, primary screen | P33261 | AID 778, 2007 | CYP2C19 Supersomes, luciferin-H EGE luminescence, 30 min | 96,000 tested, 21% active | inhibition, % at 5 µM;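 active means CYP2C19 inhibition above a set limit at 5 µM in the primary screen, cut at about 50% in these data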
Large screens that a line does not name were inactive. Rows were chosen to be rich in hits. Some 32% of all compounds tested hit in one or more screens of this group. Unless noted, no stated cut-off is given here; in the data, active means inhibition above about 30%; inactive means the rest.

CCOc1ccc(C(C)NC(=O)Nc2ccccc2C(=O)OC)cc1 (stereo not drawn)	CYP2C19 inhib 70
CSc1nc(Oc2ccccc2)c2sccc2n1	CYP2C9 inh 60.0
O=C(c1ccccc1)n1c(=S)nc2ccccn21	CYP2C19 inhib 79 (no result: PostGolgi ctrl, PostGolgi yeast)
NC(=O)c1c(NC(=O)c2ccccc2)sc2c1CCc1ccccc1-2	none
CNc1ccc(C(O)(C(F)(F)F)C(F)(F)F)cc1C(O)(C(F)(F)F)C(F)(F)F	CYP2C9 inh 52.9, CYP2C19 inhib 74.6
COC(=O)CSC1=C(C#N)C(c2cccc(OC)c2)CC(=O)N1 (stereo not drawn)	CYP2C9 inh 75, CYP2C19 inhib 71
S=C(Nc1ccccc1)Nc1ccc(Cl)cc1Cl	CYP2C19 inhib 58
O=S(=O)(Cc1ccccc1)N1CCc2ccccc21	CYP2C19 inhib 69
CCc1nc(SCc2cccnc2)[nH]c(=O)c1C	CYP2C9 inh 82.0
O=C(OC(C(=O)NCC1CCCO1)c1ccc(F)cc1)c1ccco1 (stereo not drawn)	none
CCOC(=O)c1cnc(SCC(=O)Nc2sc(C)c(C)c2C#N)nc1N	CYP2C9 inh 62
CN1C=CC2=C(C#N)C(N)C(C#N)(C#N)C(c3ccccc3)C2C1 (stereo not drawn)	none
CCN1CCN(C(=O)c2ccc(Cl)c(S(=O)(=O)N3CCOCC3)c2)CC1	none
CC1Cn2c(nc3c2c(=O)[nH]c(=O)n3C)O1 (stereo not drawn)	none
CCN1CCN(C(=O)CCCCCn2c(=O)[nH]c3cc(C(=O)OC)ccc3c2=O)CC1	none
Cc1cc(S(=O)(=O)N2CCN(c3ccccc3C)CC2)ccc1F	CYP2C9 inh 95, PostGolgi ctrl 30, CYP2C19 inhib 97
O=C(Nc1ccncc1)c1ccc(F)cc1	CYP2C9 inh 61, CYP2C19 inhib 88
CCOC(=O)c1ccc(NC(=O)CCC(CC)C(=O)O)cc1 (stereo not drawn)	none
Cc1ccc(C(=O)NCCc2ccncc2)cc1	CYP2C19 inhib 51
CCOC(=O)N1CCN(C(=O)C2CCCN(c3nc4ccc(OCC)cc4s3)C2)CC1 (stereo not drawn)	none
C=C1c2cc(C)ccc2NC(=O)N1c1ccc(C)cc1	CYP2C19 inhib 56
COc1ccc(NS(=O)(=O)c2cc(C)ccc2C)cc1	CYP2C9 inh 72, CYP2C19 inhib 82
O=C(COC(=O)c1cc(-c2ccco2)nc2ccccc12)NCc1ccccc1	CYP2C9 inh 61
Nc1nnc(CCOc2ccccc2Cl)s1	none
CCOC(=O)CCC(=O)N1CCOCCOCCN(C(=O)CCC(=O)OCC)CCOCCOCC1	none
CCCOc1ccccc1N/C(=N/c1nc(C)cc(C)n1)NC(=O)Nc1ccc(Cl)cc1	none
O=C(CSc1ccc(Cl)cc1)Nc1cccc(-c2nc3ncccc3o2)c1	CYP2C9 inh 51
Cc1nnc(SCC(=O)NCc2ccccc2)[nH]c1=O	none
CCCCOCCCNC(=O)c1ccc(OCC)cc1	none
CC(C)CCN1C(=O)c2ccc(C(=O)NCC3CCCO3)cc2C1=O (stereo not drawn)	CYP2C9 inh 81, CYP2C19 inhib 79
Cn1ccnc1C(O)(c1nnc(-c2ccccc2)o1)C(F)(F)F (stereo not drawn)	none
CCOc1ccc(C2CC(c3ccc(CC)cc3)n3nc(N)nc3N2)cc1 (stereo not drawn)	none
Cc1ccnc(Nc2nc3ccccc3o2)n1	none
CC(C)CCNC(=O)NC(=O)COC(=O)/C=C/c1cnc2ccccc2n1	none
CCc1ccccc1NC(=S)NCc1ccc2c(c1)OCO2	CYP2C19 inhib 61
O=C(CCS(=O)(=O)c1ccc(Br)s1)NCc1ccc2c(c1)OCO2	CYP2C9 inh 81.2
Cc1ccccc1CN(c1ccc(C(=O)N2CCCC2)cc1)S(C)(=O)=O	none
